Among the data in article PMC7862700, “An all-to-all approach to the identification of sequence-specific readers for epigenetic DNA modifications on cytosine” are binding signal values, retold here.

Test in all cases: DAPPL (digital affinity profiling via proximity ligation, sequencing); 10 mM Tris-HCl pH 7.5, 50 mM NaCl, 1 mM DTT, 4% glycerol, room temperature, 30 min; GST-TFs on glutathione beads, 16-mer random dsDNA library, 0.1% formaldehyde crosslink after washing; high values mean tight binding
Test [1] addresses T1, FEV (Homo sapiens, UniProt Q99581 1-238).
T1 sequence: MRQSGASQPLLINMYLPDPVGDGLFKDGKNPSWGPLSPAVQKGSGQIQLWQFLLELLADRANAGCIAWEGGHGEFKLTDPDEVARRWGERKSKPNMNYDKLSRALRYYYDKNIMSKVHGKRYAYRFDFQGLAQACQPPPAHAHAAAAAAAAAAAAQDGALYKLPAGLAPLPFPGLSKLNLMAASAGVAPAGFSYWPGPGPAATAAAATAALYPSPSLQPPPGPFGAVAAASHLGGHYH
The conditions noted are these: protein: recombinant; tags: N-terminal GST; dsDNA, one strand shown. Put shortly:
(§1)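 After expression in yeast as GST fusions, human transcription factors were bound to glutathione beads, DNA-barcoded and mixed with a tag-only sample. The pools were incubated with 200 nmole of a 16-mer random double-stranded DNA library in Tris/NaCl/DTT/glycerol buffer (30 min, room temperature), washed and crosslinked with 0.1% formaldehyde. Proximity ligation with BsaI/T4 ligase ran for 1 h at 37 °C, before PCR amplification and sequencing on an Illumina NextSeq500. Binding signal is a hexamer's read frequency for a factor divided by its frequency for the tag-only sample.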

The target of test [2] is ETV5 (Homo sapiens, UniProt P41161 1-510). The following applies: protein: recombinant; tags: N-terminal GST; dsDNA, one strand shown. The method in brief: as §1
Sequence of ETV5 (P41161 whole entry): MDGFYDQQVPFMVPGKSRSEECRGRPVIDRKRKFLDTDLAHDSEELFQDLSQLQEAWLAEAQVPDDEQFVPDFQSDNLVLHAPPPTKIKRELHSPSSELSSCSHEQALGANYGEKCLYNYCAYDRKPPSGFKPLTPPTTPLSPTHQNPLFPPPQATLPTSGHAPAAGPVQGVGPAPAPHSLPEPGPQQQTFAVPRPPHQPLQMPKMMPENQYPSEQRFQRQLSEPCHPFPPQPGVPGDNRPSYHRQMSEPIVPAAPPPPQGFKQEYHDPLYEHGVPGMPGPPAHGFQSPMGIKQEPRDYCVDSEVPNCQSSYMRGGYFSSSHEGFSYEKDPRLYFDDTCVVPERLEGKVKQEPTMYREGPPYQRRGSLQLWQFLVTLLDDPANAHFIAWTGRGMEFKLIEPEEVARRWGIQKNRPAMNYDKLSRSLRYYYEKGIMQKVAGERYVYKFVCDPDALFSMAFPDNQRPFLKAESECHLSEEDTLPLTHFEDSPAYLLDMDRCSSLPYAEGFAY
Test [3] concerns the target HSF1 (Homo sapiens, UniProt Q00613 1-529). The conditions noted are these: protein: recombinant; tags: N-terminal GST; chain copies: 3; dsDNA, one strand shown. Put shortly: as §1
Test [4] concerns the target T2, SPIC (Homo sapiens, UniProt Q8N5J4 1-248).
T2 sequence: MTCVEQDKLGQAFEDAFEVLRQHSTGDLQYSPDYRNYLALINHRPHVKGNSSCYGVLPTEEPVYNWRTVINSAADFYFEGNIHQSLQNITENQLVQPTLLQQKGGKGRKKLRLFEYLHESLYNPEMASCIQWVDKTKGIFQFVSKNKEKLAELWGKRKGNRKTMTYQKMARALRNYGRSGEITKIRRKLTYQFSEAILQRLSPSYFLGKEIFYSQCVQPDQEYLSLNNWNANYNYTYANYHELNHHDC
The following applies: protein: recombinant; tags: N-terminal GST; dsDNA, one strand shown. Put shortly:
as §1

Test [5] addresses ELF4 (Homo sapiens, UniProt Q99607 1-663). The following applies: protein: recombinant; tags: N-terminal GST; dsDNA, one strand shown. The method in brief: as §1
Test [6] has as its target T3, ELK4 (Homo sapiens, UniProt P28324-2 1-405).
T3 sequence: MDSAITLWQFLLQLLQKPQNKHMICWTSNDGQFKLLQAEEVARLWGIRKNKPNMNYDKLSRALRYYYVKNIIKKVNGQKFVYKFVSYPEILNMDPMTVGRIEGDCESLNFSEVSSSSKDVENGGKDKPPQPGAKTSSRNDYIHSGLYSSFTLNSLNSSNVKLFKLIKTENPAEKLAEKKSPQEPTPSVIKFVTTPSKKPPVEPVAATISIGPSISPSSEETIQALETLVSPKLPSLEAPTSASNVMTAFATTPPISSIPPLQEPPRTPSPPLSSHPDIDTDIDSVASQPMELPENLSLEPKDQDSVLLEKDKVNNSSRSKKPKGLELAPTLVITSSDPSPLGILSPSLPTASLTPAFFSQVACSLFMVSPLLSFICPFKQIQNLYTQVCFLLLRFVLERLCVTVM
The conditions noted are these: protein: recombinant; tags: N-terminal GST; dsDNA, one strand shown. Put shortly: as §1

The target of test [7] is T4, ETV2 (Homo sapiens, UniProt O00321 1-342).
T4 sequence: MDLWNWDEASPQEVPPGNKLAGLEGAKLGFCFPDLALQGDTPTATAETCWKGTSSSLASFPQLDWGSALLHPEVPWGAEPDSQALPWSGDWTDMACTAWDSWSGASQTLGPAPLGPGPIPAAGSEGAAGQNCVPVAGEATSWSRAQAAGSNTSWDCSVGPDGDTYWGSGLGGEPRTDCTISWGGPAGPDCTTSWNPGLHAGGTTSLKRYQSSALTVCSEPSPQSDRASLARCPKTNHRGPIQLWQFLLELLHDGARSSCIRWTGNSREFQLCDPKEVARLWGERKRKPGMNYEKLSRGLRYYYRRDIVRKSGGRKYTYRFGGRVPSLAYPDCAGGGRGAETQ
The conditions noted are these: protein: recombinant; tags: N-terminal GST; dsDNA, one strand shown. Put shortly:
as §1

The target of test [8] is T5, ELF3 (Homo sapiens, UniProt P78545 1-371).
T5 sequence: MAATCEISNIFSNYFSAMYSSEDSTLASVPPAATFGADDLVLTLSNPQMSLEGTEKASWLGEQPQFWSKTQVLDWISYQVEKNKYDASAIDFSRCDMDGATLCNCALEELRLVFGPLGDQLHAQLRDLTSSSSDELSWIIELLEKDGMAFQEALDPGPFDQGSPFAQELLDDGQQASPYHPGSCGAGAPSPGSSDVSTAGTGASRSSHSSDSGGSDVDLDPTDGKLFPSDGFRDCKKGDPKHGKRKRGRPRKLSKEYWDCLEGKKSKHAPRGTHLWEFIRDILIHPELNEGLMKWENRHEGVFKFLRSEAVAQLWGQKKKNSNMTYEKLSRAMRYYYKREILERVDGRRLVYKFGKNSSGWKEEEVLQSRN
The conditions noted are these: protein: recombinant; tags: N-terminal GST; dsDNA, one strand shown. The method in brief:
as §1

Test [9] deals with CRX (Homo sapiens, UniProt O43186 1-299). The following applies: protein: recombinant; tags: N-terminal GST; dsDNA, one strand shown. The method in brief:
as §1

In test [10] the target is ETV1 (Homo sapiens, UniProt P50549 1-477). The conditions noted are these: protein: recombinant; tags: N-terminal GST; dsDNA, one strand shown. The method in brief:
as §1

Test [11] addresses T6, ERF (Homo sapiens, UniProt P50548 1-548).
T6 sequence: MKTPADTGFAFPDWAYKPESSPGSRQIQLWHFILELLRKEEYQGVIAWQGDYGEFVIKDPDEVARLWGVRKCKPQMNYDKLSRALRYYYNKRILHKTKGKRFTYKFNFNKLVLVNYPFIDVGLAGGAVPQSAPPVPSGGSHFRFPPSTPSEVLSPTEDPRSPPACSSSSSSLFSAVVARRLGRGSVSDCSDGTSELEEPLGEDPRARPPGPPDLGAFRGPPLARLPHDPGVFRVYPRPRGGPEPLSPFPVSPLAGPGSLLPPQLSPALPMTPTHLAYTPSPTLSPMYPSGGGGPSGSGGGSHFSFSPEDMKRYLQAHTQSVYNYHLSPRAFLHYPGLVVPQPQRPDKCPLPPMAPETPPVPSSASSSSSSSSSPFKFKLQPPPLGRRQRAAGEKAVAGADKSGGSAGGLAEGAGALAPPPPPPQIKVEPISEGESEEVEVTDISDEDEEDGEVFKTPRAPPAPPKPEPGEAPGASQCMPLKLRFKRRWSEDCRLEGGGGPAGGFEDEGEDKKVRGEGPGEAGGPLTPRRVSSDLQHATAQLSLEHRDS
The conditions noted are these: protein: recombinant; tags: N-terminal GST; dsDNA, one strand shown. Put shortly:
as §1

Test [12] concerns the target T7, ETV3L (Homo sapiens, UniProt Q6ZN32 1-361).
T7 sequence: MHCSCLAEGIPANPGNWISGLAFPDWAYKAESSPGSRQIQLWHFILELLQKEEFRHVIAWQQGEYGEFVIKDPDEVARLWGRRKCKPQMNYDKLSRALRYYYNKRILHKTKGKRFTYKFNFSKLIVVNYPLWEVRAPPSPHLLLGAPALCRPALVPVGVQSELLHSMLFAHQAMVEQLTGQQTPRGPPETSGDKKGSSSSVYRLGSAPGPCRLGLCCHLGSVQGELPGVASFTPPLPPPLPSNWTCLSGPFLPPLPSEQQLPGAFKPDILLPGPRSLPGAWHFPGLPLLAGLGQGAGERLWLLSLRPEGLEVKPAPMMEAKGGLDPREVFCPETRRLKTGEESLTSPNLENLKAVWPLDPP
The following applies: protein: recombinant; tags: N-terminal GST; dsDNA, one strand shown. The method in brief:
as §1

In test [13] the target is T8, ETS2 (Homo sapiens, UniProt P15036 1-469).
T8 sequence: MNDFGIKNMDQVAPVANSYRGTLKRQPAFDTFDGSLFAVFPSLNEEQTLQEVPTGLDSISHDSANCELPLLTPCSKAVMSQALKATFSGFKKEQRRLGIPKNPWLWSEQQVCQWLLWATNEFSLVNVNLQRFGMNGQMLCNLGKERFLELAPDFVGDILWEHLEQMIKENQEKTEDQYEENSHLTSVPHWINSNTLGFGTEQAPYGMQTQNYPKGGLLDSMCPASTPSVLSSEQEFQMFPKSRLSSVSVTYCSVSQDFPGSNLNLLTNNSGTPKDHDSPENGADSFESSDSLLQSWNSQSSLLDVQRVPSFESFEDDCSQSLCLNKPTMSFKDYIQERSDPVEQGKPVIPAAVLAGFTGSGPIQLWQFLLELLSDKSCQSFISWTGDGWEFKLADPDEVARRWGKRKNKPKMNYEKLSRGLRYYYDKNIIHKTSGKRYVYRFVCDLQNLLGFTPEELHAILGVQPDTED
The conditions noted are these: protein: recombinant; tags: N-terminal GST; dsDNA, one strand shown. Put shortly: as §1

Test [14] addresses T9, SPDEF (Homo sapiens, UniProt O95238 1-335).
T9 sequence: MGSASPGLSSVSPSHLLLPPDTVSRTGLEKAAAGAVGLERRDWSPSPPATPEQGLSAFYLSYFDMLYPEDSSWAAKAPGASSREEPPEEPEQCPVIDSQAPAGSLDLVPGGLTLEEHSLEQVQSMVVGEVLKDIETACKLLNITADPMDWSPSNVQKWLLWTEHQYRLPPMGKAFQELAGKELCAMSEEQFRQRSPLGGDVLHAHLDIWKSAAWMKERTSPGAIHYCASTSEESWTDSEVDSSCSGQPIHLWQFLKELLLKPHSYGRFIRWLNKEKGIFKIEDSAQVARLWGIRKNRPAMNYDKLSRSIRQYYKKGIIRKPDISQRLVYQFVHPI
The following applies: protein: recombinant; tags: N-terminal GST; dsDNA, one strand shown. Put shortly: as §1

Test [15] concerns the target T10, ETV7 (Homo sapiens, UniProt Q9Y603 1-341).
T10 sequence: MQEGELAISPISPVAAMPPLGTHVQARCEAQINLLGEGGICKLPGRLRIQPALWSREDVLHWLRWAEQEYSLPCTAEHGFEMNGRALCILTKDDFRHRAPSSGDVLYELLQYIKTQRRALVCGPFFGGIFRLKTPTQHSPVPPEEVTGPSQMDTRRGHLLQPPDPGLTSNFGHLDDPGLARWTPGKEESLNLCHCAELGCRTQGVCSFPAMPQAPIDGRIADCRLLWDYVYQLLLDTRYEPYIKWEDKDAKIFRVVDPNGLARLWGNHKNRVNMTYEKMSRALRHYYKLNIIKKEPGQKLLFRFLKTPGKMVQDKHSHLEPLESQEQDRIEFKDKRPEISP
The conditions noted are these: protein: recombinant; tags: N-terminal GST; dsDNA, one strand shown. The method in brief: as §1

The target in test [16] is T11, ELF5 (Homo sapiens, UniProt Q9UKW6-2 1-255).
T11 sequence: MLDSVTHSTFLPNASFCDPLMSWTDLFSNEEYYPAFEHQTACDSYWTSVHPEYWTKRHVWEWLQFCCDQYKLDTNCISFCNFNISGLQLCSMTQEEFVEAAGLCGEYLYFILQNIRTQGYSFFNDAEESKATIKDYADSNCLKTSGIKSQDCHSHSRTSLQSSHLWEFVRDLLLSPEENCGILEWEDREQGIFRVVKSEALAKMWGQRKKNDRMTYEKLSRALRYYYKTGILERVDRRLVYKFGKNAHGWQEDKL
The conditions noted are these: protein: recombinant; tags: N-terminal GST; dsDNA, one strand shown. Put shortly: as §1

The target in test [17] is T12, ETV3 (Homo sapiens, UniProt P41162-2 1-143).
T12 sequence: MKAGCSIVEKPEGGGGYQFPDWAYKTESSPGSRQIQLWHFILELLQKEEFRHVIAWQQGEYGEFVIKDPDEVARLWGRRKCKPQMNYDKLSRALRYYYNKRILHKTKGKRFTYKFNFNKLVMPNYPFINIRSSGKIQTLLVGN
The following applies: protein: recombinant; tags: N-terminal GST; dsDNA, one strand shown. Put shortly: as §1

The target in test [18] is ETV6 (Homo sapiens, UniProt P41212 1-452). The following applies: protein: recombinant; tags: N-terminal GST; dsDNA, one strand shown. Put shortly: as §1
Sequence of ETV6 (P41212 whole entry): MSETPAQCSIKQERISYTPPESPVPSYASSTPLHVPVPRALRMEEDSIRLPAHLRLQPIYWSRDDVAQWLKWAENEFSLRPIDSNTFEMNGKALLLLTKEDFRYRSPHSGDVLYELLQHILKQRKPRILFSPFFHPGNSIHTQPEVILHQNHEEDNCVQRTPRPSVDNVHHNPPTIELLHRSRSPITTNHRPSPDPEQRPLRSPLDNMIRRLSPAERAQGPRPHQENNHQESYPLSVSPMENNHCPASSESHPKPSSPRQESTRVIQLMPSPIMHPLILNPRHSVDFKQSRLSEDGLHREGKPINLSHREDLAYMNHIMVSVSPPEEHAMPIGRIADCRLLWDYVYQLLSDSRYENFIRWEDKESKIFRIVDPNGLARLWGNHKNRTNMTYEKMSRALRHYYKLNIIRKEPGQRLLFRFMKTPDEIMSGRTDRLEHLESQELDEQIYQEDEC

Sequence of HSF1 (Q00613 whole entry): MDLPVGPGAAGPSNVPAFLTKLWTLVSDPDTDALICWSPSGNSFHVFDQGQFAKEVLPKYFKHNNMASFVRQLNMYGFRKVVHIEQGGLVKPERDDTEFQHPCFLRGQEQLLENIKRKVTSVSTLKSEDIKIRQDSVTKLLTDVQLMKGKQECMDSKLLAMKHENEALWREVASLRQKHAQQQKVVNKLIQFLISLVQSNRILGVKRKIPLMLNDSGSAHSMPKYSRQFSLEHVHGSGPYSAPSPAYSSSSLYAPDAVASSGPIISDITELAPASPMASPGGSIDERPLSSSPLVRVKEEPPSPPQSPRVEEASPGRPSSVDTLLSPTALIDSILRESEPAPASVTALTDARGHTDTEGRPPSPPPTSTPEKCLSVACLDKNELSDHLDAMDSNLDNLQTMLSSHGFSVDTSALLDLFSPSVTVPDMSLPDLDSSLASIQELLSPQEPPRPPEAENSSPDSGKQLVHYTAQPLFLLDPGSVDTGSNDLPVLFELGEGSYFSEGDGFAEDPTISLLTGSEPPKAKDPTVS
Sequence of ETV1 (P50549 whole entry): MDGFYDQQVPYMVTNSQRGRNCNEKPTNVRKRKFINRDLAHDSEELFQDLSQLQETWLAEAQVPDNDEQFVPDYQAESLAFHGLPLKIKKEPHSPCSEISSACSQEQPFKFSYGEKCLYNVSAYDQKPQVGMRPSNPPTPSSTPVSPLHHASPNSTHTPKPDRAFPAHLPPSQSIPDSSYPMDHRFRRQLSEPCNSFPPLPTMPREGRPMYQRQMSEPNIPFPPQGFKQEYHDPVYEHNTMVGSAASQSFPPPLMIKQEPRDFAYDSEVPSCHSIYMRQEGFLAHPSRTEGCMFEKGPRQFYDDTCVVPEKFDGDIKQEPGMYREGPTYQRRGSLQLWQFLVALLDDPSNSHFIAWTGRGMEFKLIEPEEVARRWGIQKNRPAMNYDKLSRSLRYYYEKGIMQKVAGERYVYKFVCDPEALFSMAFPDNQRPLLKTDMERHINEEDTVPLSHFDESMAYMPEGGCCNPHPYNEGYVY
Sequence of CRX (O43186 whole entry): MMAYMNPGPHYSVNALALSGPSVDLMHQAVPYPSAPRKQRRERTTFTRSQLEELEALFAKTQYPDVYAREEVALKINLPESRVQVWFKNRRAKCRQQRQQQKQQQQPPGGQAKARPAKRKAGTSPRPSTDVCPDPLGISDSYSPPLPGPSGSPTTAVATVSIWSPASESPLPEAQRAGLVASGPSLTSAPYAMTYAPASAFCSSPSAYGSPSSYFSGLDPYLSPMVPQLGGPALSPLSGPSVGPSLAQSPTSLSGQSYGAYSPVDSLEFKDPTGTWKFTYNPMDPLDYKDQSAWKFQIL
Sequence of ELF4 (Q99607 whole entry): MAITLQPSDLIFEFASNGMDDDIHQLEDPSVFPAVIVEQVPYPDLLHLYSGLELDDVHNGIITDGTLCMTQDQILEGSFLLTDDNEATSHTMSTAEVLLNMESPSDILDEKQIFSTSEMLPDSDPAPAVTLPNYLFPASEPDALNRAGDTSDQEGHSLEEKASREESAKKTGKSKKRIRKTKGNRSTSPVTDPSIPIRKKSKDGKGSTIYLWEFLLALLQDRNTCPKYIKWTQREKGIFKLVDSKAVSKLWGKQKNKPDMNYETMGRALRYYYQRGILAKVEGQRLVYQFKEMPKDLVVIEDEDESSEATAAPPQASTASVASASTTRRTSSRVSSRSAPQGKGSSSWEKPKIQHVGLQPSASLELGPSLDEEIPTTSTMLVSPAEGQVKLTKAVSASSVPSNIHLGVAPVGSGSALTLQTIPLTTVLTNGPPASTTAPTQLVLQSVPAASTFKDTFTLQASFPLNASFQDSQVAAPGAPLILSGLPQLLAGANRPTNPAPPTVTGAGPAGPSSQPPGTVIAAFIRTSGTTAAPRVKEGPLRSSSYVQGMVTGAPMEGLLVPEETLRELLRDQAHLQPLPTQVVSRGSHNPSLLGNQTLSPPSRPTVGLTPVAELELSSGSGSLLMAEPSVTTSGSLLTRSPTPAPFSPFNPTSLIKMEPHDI

With GAAATC, the binding signal is 2.32 fold enrichment (6-mer frequency, TF over GST control) in [1]; 1.58 fold enrichment (6-mer frequency, TF over GST control) in test [2]; 1.23 fold enrichment (6-mer frequency, TF over GST control) in test [3]; 1.48 fold enrichment (6-mer frequency, TF over GST control) in [4]; 1.42 fold enrichment (6-mer frequency, TF over GST control) in test [5]; 1.31 fold enrichment (6-mer frequency, TF over GST control) in [6]. The binding signal in test [7] was 1.45 fold enrichment (6-mer frequency, TF over GST control); in test [8] it was 1.27 fold enrichment (6-mer frequency, TF over GST control); in test [9] it was 1.26 fold enrichment (6-mer frequency, TF over GST control); in test [10], 1.5 fold enrichment (6-mer frequency, TF over GST control); in [11], 1.31 fold enrichment (6-mer frequency, TF over GST control); in test [12], 1.42 fold enrichment (6-mer frequency, TF over GST control). For the same sequence, the binding signal is 1.41 fold enrichment (6-mer frequency, TF over GST control) in [13]; 1.4 fold enrichment (6-mer frequency, TF over GST control) in test [14]; 1.46 fold enrichment (6-mer frequency, TF over GST control) in test [15]; 1.58 fold enrichment (6-mer frequency, TF over GST control) in test [16]; 1.42 fold enrichment (6-mer frequency, TF over GST control) in test [17]; 1.49 fold enrichment (6-mer frequency, TF over GST control) in [18].
